PubChem BioAssay

Experiment: basal 3T3-L1 adipocyte mitochondrial potential changes, profiling panel, cell-based, JC-1 fluorescence, 3T3-L1 adipocytes, 24 h, 100 nL compound (AID 1168); further: test concentration not given here
Details: JC-1 mitochondrial fluorescence, higher = more signal, called active from +8 up or from −8 down

z-score, inactive:
NC(=O)NCC#Cc1ccc2c(c1)[C@]1(C(=O)N2)[C@H](C(=O)N2CCN(c3ncccn3)CC2)[C@H]2C(=O)O[C@H](c3ccccc3)[C@H](c3ccccc3)N2[C@@H]1c1ccc(O)cc1 -1.02
COc1ccc(C#Cc2ccc3c(c2)[C@]2(C(=O)N3)[C@H](c3ccc(O)cc3)N3[C@H](c4ccccc4)[C@H](c4ccccc4)OC(=O)[C@H]3[C@@H]2C(=O)Nc2nc3ccccc3s2)cc1 0.0579
COCCCNC(=O)[C@@]1(Sc2ccc(C)cc2)CC(=O)N(C2Cc3ccccc3C2)[C@@H]1c1ccc(CO)cc1 -0.137
CCC1=C2CN(Cc3ccccc3)[C@@H](C(=O)Cc3ccccc3)C2C=CCC1 (stereo partly specified) 0.152
CCOC(=O)C1=C[C@@H](C(C)(C)C)N(S(=O)(=O)c2ccc(C)cc2)[C@H]1c1cccc2ccccc12 0.348
C=CCC(OC(C)=O)[C@@H]1[C@@H](N(Cc2cc3ccccc3o2)C(=O)Cc2ccc(F)cc2)c2cc(OCCCO)ccc2N1C(=O)Cc1ccc2ccccc2c1 (stereo partly specified) -0.683
COC(=O)[C@@]1(Cc2ccc(OC)cc2)[C@H]2c3cc(C(=O)N4CCCC4)n(CCc4c[nH]c5ccc(OC)cc45)c3C[C@H]2CN1C(=O)c1ccccc1 -1.04
COC(=O)[C@@]1(Cc2ccc(OC)cc2)[C@H]2c3cc(C(=O)N(C)C)n(Cc4ccc(C)o4)c3C[C@H]2CN1C(=O)c1ccccc1 -0.263
CC(C)c1ccc(NN2C(C(O)c3ccc(F)cc3)C=CC3C(=O)N(c4ccccc4)C(=O)C32)cc1 (stereo unspecified) -0.382
COc1cc2c(cc1O)C(C1CC1)N(C)CC2 (stereo unspecified) 0.883
CCCCN1CC=CC23O[C@@H]4/C=C\CCCOC(=O)C4[C@H]2C(=O)N(CCO)[C@@H]3C1=O (stereo partly specified) 0.0794
COCCCNC(=O)[C@@]1(CCC(=O)OC(C)(C)C)N=C(c2ccc(OCCCO)cc2)O[C@H]1c1ccccc1N=[N+]=[N-] 3.98
CS(=O)(=O)CCOC(=O)C1=CC(c2ccc(CO)cc2)=CC(C2CC2)N(Cc2sc3ccccc3c2Cl)C=C1C(=O)OCCS(C)(=O)=O (stereo unspecified) 0.662
COCCOC(=O)N1C(=O)[C@@]2(c3ccccc31)[C@H](C(=O)NC[C@H](O)c1ccccc1)[C@H]1C(=O)O[C@H](c3ccccc3)[C@H](c3ccccc3)N1[C@@H]2c1ccc(O)cc1 -0.221
CN(C)C(=O)[C@]1(Cc2ccccc2CN=[N+]=[N-])N=C(c2ccc(OCCCO)cc2)O[C@@H]1c1ccccc1 -0.58
COc1cc(OC)c(C(O)C2C=CC3C(=O)N(Cc4ccccc4)C(=O)C3N2n2cnnc2)cc1Br (stereo unspecified) 0.771
C=C[C@H](C)[C@H](OC(=O)Nc1ccc(SC)cc1)c1ccc(OCCO)cc1 0.508
CCOC(=O)C1=C[C@@H](C(C)C)N(S(=O)(=O)c2ccc(C)cc2)[C@H]1c1ccc(C(F)(F)F)cc1 -0.216
CCOC(=O)C[C@H]1[C@H](OC(=O)c2ccc(-c3ccccc3)cc2)[C@@H](NC(=O)CC(C)C)c2cc(OCCCO)ccc2N1C(=O)c1ccc2ccccc2n1 1.47
COc1cccc(C)c1NC(=O)O[C@H]1[C@H](OC(=O)Nc2ccccc2-c2ccccc2)[C@H](OC(=O)Nc2ccccc2-c2ccccc2)[C@@H](OC)O[C@@H]1CO 1.33
C=C(COC)C(=O)CC[C@@H](OC(C)=O)c1cccc(OCCO)c1 -0.196
C=CCNC(=O)[C@@H]1[C@H]2C(=O)O[C@H](c3ccccc3)[C@H](c3ccccc3)N2[C@H](c2ccc(OCCO)cc2)[C@@]12C(=O)N(C(=O)OCCOC)c1ccc(C#Cc3ccc(OC)cc3)cc12 0.8
CCCNC(=O)[C@@]1(C)c2ccccc2C(=O)N(c2ccc(C)cn2)[C@H]1c1ccc(CO)cc1 -0.0622
CC(=O)NCCCC[C@@H]1NC(=O)[C@@H]2C[C@H](C(=O)NCCCCCN)[C@H](c3ccc(O)cc3)N2C1=O -0.00185
CC1CC/C=C\[C@H]2OC34C=CCN(Cc5ccccc5)C(=O)[C@H]3N(C(CO)C(C)C)C(=O)[C@@H]4C2C(=O)O1 (stereo partly specified) 0.000812
COc1ccc(CCNC(=O)[C@@]2(c3ccc([N+](=O)[O-])cc3)CC(=O)N(C3CCCCC3)[C@@H]2c2ccc(CO)cc2)cc1 -0.171
C=CCC(OC(C)=O)[C@@H]1[C@@H](N(Cc2cccc3ccccc23)C(=O)Cc2ccc(OC)cc2)c2cc(OCCCO)ccc2N1C(=O)c1ccc(-c2ccccc2)cc1 (stereo partly specified) 0.286
COc1ccc([Si](C)(C)[C@@H]2[C@@H](CCO)O[C@]3(C(=O)N(Cc4ccccc4)c4ccc(NC(=O)[C@H](C)O)cc43)[C@H]2C)cc1 -0.241
[N-]=[N+]=Nc1ccccc1[C@@H]1OC(c2ccc(OCCCO)cc2)=N[C@]1(Cc1ccccc1)C(=O)O 1.62
COc1ccc([C@H]2OC[C@@H]3C[C@H](Cc4ccccc4)C(=O)N32)cc1 0.0558
CC(C)N1CC=CC23O[C@@H]4C=CCCOC(=O)C4[C@H]2C(=O)N(CCCO)[C@@H]3C1=O (stereo partly specified) 0.128
COc1ccc([Si](C)(C)[C@@H]2[C@@H](CCO)O[C@]3(C(=O)N(Cc4cccc(NC(=O)[C@H](C)O)c4)c4ccccc43)[C@H]2C)cc1 1.5
NCCCCCNC(=O)[C@@H]1C[C@@H]2C(=O)N[C@@H](CCCCN)C(=O)N2[C@@H]1c1ccc(O)cc1 1.56
C=CCN1Cc2ccccc2[C@@H]2OC(c3ccc(OCCCO)cc3)=N[C@]2(CC=C)C1=O 0.0517
C=CCNC(=O)[C@@H]1[C@H]2C(=O)O[C@H](c3ccccc3)[C@H](c3ccccc3)N2[C@H](c2ccccc2OCCO)[C@@]12C(=O)N(C(=O)OCCOC)c1ccc(C#CC3(O)CCCCCC3)cc12 -0.389
CC(C)N1C(=O)c2ccccc2[C@@H](C(=O)NCCN2CCOCC2)[C@@H]1c1ccc(CO)cc1 -1.26
